Source: PubChem BioAssay
Rows were chosen to be rich in hits. Some 1.3% of all compounds tested hit in one or more screens of this group.
LmPK inhibitor: blocks Leishmania mexicana pyruvate kinase activity; Potency, µM (series often up to 57.5 µM), for the others: at the highest dose activity change, negative = inhibition, actives largely listed as inhibitors; Q27686; 0.37% of 290,000 active; purified LmPK, Kinase-Glo ATP luminescence, 1 h; AID 1721
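ATP generated from ADP (0.1 mM) and PEP (0.5 mM) by 0.1 nM LmPK over 1 h at room temperature (pH 7.2 imidazole buffer) was detected by coupled luciferase luminescence. Values were normalized to uninhibited and no-enzyme wells.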
AmpC detergent: AmpC beta-lactamase inhibition with detergent present | P00811 | AmpC hydrolysis of nitrocefin, absorbance 480 nm, 0.01% Triton | Potency, µM (doses to about 114 µM), without a hit: top-dose activity change, negative = inhibition, usual class: inhibitors | 0.041% of 370,000 active;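 also: 0% = no-compound wells and -100% = no-enzyme wells; nearly all actives have a fitted effect of over 25% in size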
Target sequence (P00811 whole entry, looked up): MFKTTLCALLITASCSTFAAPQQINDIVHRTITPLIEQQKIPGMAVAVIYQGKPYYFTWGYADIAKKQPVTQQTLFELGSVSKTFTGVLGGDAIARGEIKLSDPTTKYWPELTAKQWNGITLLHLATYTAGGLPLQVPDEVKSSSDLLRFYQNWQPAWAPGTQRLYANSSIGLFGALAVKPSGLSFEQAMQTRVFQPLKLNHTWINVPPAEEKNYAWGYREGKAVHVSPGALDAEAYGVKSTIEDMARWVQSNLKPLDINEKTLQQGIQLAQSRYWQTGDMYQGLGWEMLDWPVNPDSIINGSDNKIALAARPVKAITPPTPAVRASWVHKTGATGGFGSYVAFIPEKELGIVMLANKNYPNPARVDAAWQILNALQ
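AmpC (5.3 nM in the dispensed reagent) in 20 mM phosphate pH 7.0 with 0.01% (detergent screen) or 0.0001% Triton X-100 was preincubated with compounds for 15 min at room temperature. Nitrocefin was then added from an 800 uM solution, and hydrolysis was followed at 480 nm.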
AmpC no deterg: inhibitors of E. coli AmpC beta-lactamase without detergent. P00811. AmpC nitrocefin hydrolysis, absorbance 480 nm, 0.0001% Triton. Potency, µM (titrated, usually from 57.1 µM), without a hit: top-dose activity change, negative = inhibition, most hits filed as inhibitors. 0.52% of 330,000 active. AID 485341;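 also: plate controls were no compound for no effect and no enzyme for full effect; nearly all actives have a fitted effect of over 20% in size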
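AmpC (5.3 nM in the dispensed reagent) in 20 mM phosphate pH 7.0 with 0.01% (detergent screen) or 0.0001% Triton X-100 was preincubated with compounds for 15 min at room temperature. Nitrocefin was then added from an 800 uM solution, and hydrolysis was followed at 480 nm.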
AMA1-RON2 inh: inhibitors of Plasmodium falciparum AMA1-RON2 interaction | AlphaScreen AMA1-biotinylated RON2 peptide binding | AID 720542 | Potency, µM (titrated, usually from 58.2 µM), for inactives: top-dose activity change, negative = inhibition, actives largely listed as inhibitors | 0.2% of 360,000 active;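 also: 0% = vehicle wells and -100% = peptide control; nearly all actives have a fitted effect of over 45% in size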
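AMA1 (3D7) with his tag at 25 nM final met compounds first, then biotinylated RON2 peptide at 25 nM; detection used donor plus acceptor beads, 10 µg/mL apiece, read by AlphaScreen after 30 min at room temperature.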
Giardia FBPA inh: blocks Giardia fructose-bisphosphate aldolase activity; A8B2U2; purified Giardia FBPA; Potency, µM (doses to about 59.6 µM), for inactives: at the highest dose activity, negative = inhibition, most hits filed as inhibitors; 0.71% of 290,000 active; also: nearly all actives have a fitted effect of over 55% in size
Target sequence (A8B2U2 whole entry, looked up): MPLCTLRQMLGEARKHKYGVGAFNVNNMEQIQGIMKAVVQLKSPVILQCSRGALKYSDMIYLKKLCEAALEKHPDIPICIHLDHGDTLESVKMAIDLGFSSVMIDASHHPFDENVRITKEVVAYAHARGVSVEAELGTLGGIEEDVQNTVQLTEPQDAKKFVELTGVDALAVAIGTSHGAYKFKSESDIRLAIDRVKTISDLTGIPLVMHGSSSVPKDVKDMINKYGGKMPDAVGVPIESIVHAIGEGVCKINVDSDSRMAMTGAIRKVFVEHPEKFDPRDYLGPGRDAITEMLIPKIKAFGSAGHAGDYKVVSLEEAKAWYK
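Giardia FBPA (40 nM reagent) was preincubated 10 min at RT with compound (up to 57.5 uM final), then substrate plus GAPDH/TPI/NAD/arsenate coupling system with diaphorase/resazurin was added; resorufin fluorescence (525/598 nm) was read after 20 min.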
Starred values were filed as active, the others as inactive; ? = inconclusive; / = no result shown; [ ] = another dose, or the depositor's remark. Calls follow the shape of the dose curve; as a rule, active = well fitted curve in the direction sought with a large enough effect; inconclusive = small, poorly fitted or top-dose-only effect, or another doubt; inactive = no such curve, though single readings can be large; an effect the other way counts as inactive or inconclusive. Unless noted, % is scaled to controls: 0 for no effect and ±100 for the full control effect; potency is read from the fitted curve at half-maximal effect.

SMILES	LmPK inhibitor	AmpC detergent	AmpC no deterg	AMA1-RON2 inh	Giardia FBPA inh
CCc1ccccc1-n1c(SCC(=O)NC)nnc1-c1cccnc1	-3%	35µM*	1%	15%	18%
Cn1c2nc(=O)n(-c3ccccc3)c(=O)c-2nc2c1CCCC2	/	/	/	6%	/
O=C(CCNC(=O)c1ccccc1Cl)Nc1ccc(S(=O)(=O)N2CCOCC2)cc1	/	/	/	-14%	/
O=C(CC1C(=O)NCCN1Cc1cccc(C(F)(F)F)c1)NCCc1cnccn1 (configuration not stated)	-8%	-1%	194%	38%	/
COc1ccc(NC(=O)Cn2c(=O)n(Cc3ccccc3)c(=O)c3sc4ccccc4c32)cc1	/	-1%	/	/	/
COc1cc2c(cc1OC)CN(Cc1cc(=O)oc3cc(C)c(Cl)cc13)CC2	-3%	-11%	10µM*	-4%	-14%
CS(=O)(=O)N1CCN(c2ccccc2NC(=O)C(c2ccccc2)c2ccccc2)CC1	3%	-2%	5%	-2%	1%
COc1cc(NC(=O)CCCNC(=O)c2ccc(Cl)cc2)cc(OC)c1OC	3%	-9%	9%	17%	5%
c1ccc(-c2noc(-c3ccno3)n2)nc1	-9%	-5%	-10%	7%	-3%
O=C(c1ccccc1)c1ccc2nc(-c3ccco3)c(-c3ccco3)nc2c1	-4%	4%	25µM*	?	?
CCCCC(=O)NC(=S)NNC(=O)c1ccc(OC)cc1	3%	35µM*	-51%	109%	6%
CCOc1ccccc1NC(=O)CSc1nccn1Cc1ccc(F)cc1	/	9%	/	/	/
Cc1cc(C(=O)NNC(=O)Nc2ccc(Cl)cc2)no1	2%	3%	-22%	73%	3%
CC(c1ccccc1)n1c(-c2ccc(C(C)(C)C)cc2)n[nH]c1=S (configuration not stated)	-18%	-2%	-24%	85%	12%
CC1CCCC(NC(=O)c2cccs2)C1C (configuration not stated)	/	3%	-9%	19%	/
Cc1cc(=O)[nH]c(SCc2ccccc2)n1	-3%	-10%	-25%	3%	-26%
CN1C(=O)C(Cl)(Cl)C(=O)c2ccccc21	-11%	?	-23%	4%	5µM*
O=C(Nc1ccc(Cl)cn1)c1cccc2c(Br)cccc12	2%	-9%	20µM*	11%	2%
O=C(c1ccc(Br)o1)N1CCc2ccccc21	14µM*	8%	-18%	/	1%
O=C(C=Cc1ccc2c(c1)OCO2)c1ccccc1	/	/	/	0%	/
CCc1ccc(S(=O)(=O)c2nnn(-c3ccc(F)cc3)c2N)cc1	/	13%	/	/	/
Cn1c2ccccc2c2cc([N+](=O)[O-])ccc21	3%	1%	-21%	-15%	-3%
Cc1nnc(N/N=C/c2ccccc2O)n1N	-1%	5%	-8%	46%	7.1µM*
Clc1ccc(-c2cn3nc4c(nc3n2)CCCC4)cc1	14µM*	?	-13%	21%	?
Cc1onc(-c2c(Cl)cccc2Cl)c1C(=O)NC1C(=O)N2C1SC(C)(C)C2C(=O)O (configuration not stated)	8%	?	?	24%	-4%
SMILES	LmPK inhibitor	AmpC detergent	AmpC no deterg	AMA1-RON2 inh	Giardia FBPA inh
CN1c2ccc([N+](=O)[O-])cc2CC2(C(=O)NC(=O)NC2=O)C1c1ccccc1 (configuration not stated)	2%	-11%	4µM*	-22%	-2%
COc1ccc(-c2nc(-c3ccccn3)ncc2S(C)(=O)=O)cc1	-5%	?	-10%	75%	9%
O=[N+]([O-])c1ccc(N2CCCCCC2)c2nonc12	-1%	2%	-10%	12%	1%
Cc1ccsc1/C=N/NC(=S)NCCc1ccccc1	6%	-9%	18µM*	67%	2%
Cc1ccc(NC(=O)COC(=O)COc2cccc3c2OC(C)(C)C3)cc1C	-5%	-1%	28%	1%	6%
O=C(CSc1nnc(SCc2cccc3ccccc23)s1)N/N=C/C=C/c1ccccc1[N+](=O)[O-]	-1%	-2%	14µM*	14%[2.32 µM]	6%
COCCNC(=O)/C(C#N)=C/c1ccc(O)cc1	13µM*	-7%	-17%	-1%	8%
Cc1cc(C(=O)COC(=O)c2cccnc2Cl)c(C)n1CC1CCCO1 (configuration not stated)	25µM*	-3%	3%	-12%	0%
O=C1c2ccccc2C(=O)N1OS(=O)(=O)c1ccc(F)cc1	?	45µM*	-29%	-8%	4%
CC(C)C(=O)Nc1ccccc1N1CCN(S(C)(=O)=O)CC1	-1%	1%	0.28µM*	?	2%
CCn1c(C)nc2cc(C(=O)N/N=C/c3ccc(O)c(O)c3O)ccc21	1%	2%	-1%	14µM*	13µM*
COC(=O)C1=CN(c2ccc3c(c2)OCO3)C(N)=C(C#N)C1c1ccccc1 (configuration not stated)	/	/	/	11%	/
CCN(CC)S(=O)(=O)c1cccc(-c2n[nH]c(=S)n2Cc2ccccc2)c1	-2%	?	-36%[11.4 µM]	85%	11%
Cc1nn(C(=O)c2ccccc2F)c(C)c1S(=O)(=O)N1CCOCC1	/	17%	/	/	/
CC(=O)Nc1ccn(C2OC(C(COC(C)=O)NC(=O)C(Cc3ccccc3)NC(=O)OC(C)(C)C)C(OC(C)=O)C2OC(C)=O)c(=O)n1 (configuration not stated)	/	/	/	/	0%
COc1ccccc1CCNC(=O)Cc1ccc(NC(=O)N2CCSc3ncccc32)cc1	/	3%	/	/	/
O=C(NCCc1ccc(Cl)cc1)C1COc2ccccc2O1 (configuration not stated)	0%	-4%	-16%	6%	6%
CS(=O)(=O)N(CC(N)=O)c1ccc(F)c(Cl)c1	5%	2%	0.32µM*	21%	1%
CC1CCCN(c2ccc(C(=O)NCC3CCCO3)cn2)C1 (configuration not stated)	-4%	-2%	0.2µM*	-1%	-3%
CN(C)c1ccc(NC(=O)Nc2cccc(Cl)c2)cc1	-8%	?	5µM*	?	-22%
Cc1cccc(N2C(=O)CCSC23C(=O)N(Cc2ccc(F)cc2)c2ccccc23)c1 (configuration not stated)	/	4%	/	/	/
CC(C)=CCc1c2c(c3occ(-c4ccc(O)cc4)c(=O)c3c1O)C=CC(C)(C)O2	7%	-1%	16µM*	0%	-11%
